# Test results reported in PubChem BioAssay (Tox21).
# Results filed as inconclusive are left out. Where a call stands in place of a potency, no number is given. A number with no mark means an inactive call. Activity calls are given as the source filed them. Unless noted, the call rests on the fitted dose curve; in most records, active means well fitted curve in the direction sought with a large enough effect in the repeat runs; inconclusive means weak or mixed curves; inactive means no such curve, though single readings can be large; an effect the other way counts as inactive or inconclusive.
# Key:
# [1] = qHTS assay to identify small molecule agonists of the RXR signaling pathway - cell viability counter screen (AID 1159529); further: nearly all actives have a fitted effect of over 50% in size; further: potency means the concentration at half of the fitted maximal effect
# Method in brief: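 Cell viability is measured by CellTiter-Glo luminescence, 30 min at room temperature, in wells already read for beta-lactamase. Engineered HEK 293T cells (RXR-alpha-UAS-bla) are dosed 16 hr at 37 C. Tetraoctyl ammonium bromide serves as positive control.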
# [2] = qHTS assay to identify small molecule antagonists of the retinoid acid receptor (RAR) signaling pathway - cell viability counter screen (AID 1159551); further: nearly all actives have a fitted effect of over 35% in size
# Method in brief: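 Viability of C3RL4 cells is quantified from ATP by luminescence after 6 h treatment at 37 C with compounds and 1 uM retinol.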
# [3] = molecular target: Nuclear receptor subfamily 1 group I member 3 (Homo sapiens) (UniProt Q14994); assay: qHTS assay to identify small molecule antagonists of the constitutive androstane receptor (CAR) signaling pathway (AID 1224838); further: nearly all actives have a fitted effect of over 40% in size; further: potency means the concentration at half of the fitted maximal effect
# Sequence of Nuclear receptor subfamily 1 group I member 3 (Homo sapiens) (Q14994 whole entry, looked up): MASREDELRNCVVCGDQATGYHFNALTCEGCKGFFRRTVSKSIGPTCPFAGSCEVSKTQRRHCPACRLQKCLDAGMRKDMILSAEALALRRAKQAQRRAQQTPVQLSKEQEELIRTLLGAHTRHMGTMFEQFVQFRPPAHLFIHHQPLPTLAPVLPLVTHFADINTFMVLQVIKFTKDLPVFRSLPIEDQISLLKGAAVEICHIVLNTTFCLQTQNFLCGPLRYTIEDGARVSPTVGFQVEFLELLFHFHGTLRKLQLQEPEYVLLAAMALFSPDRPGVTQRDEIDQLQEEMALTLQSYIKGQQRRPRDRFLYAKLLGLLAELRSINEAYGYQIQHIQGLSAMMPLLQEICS
# Method in brief: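 CITCO-stimulated (50 nM final) HepG2 cells stably transfected with hCAR and CYP2B6-2.2kb luciferase were exposed to compounds at 15 concentrations for 24 h at 37 C/5% CO2. A luciferase reagent was added and luminescence recorded after 30 min.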
# [4] = molecular target: Nuclear receptor subfamily 1 group I member 3 (Homo sapiens) (UniProt Q14994); assay: qHTS assay to identify small molecule agonists of the constitutive androstane receptor (CAR) signaling pathway (AID 1224839); further: series mostly up to about 92 µM; nearly all actives have a fitted effect of over 15% in size
# Method in brief: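 A 15-concentration quantitative screen uses HepG2 cells co-transfected stably with human CAR and CYP2B6-2.2kb reporter. Treatment lasts 24 h with 0.75 uM PK11195 final present; ONE-Glo luminescence is the signal.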
# [5] = qHTS assay to identify small molecule agonists of the estrogen related receptor signaling pathway with the pleiotropic PPARgamma coactivator (PGC) from Tox21 10K library (AID 1224842); further: nearly all actives have a fitted effect of over 15% in size
# Method in brief: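 PGC/ERR reporter cell line, 2,000 cells per well, incubated 6 h at 37 C before 23 nL compound in DMSO was added. After 18 h at 37 C, One-Glo luminescence read following 30 min at room temperature.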
# [6] = molecular target: Thyrotropin receptor (Homo sapiens) (UniProt P16473); assay: qHTS assay to identify small molecule agonists of the thyroid stimulating hormone receptor (TSHR) signaling pathway (AID 1224843; calls by dose curve; further: nearly all actives have a fitted effect of over 45% in size; further: potency means the concentration at half of the fitted maximal effect)
# Sequence of Thyrotropin receptor (Homo sapiens) (P16473 whole entry, looked up): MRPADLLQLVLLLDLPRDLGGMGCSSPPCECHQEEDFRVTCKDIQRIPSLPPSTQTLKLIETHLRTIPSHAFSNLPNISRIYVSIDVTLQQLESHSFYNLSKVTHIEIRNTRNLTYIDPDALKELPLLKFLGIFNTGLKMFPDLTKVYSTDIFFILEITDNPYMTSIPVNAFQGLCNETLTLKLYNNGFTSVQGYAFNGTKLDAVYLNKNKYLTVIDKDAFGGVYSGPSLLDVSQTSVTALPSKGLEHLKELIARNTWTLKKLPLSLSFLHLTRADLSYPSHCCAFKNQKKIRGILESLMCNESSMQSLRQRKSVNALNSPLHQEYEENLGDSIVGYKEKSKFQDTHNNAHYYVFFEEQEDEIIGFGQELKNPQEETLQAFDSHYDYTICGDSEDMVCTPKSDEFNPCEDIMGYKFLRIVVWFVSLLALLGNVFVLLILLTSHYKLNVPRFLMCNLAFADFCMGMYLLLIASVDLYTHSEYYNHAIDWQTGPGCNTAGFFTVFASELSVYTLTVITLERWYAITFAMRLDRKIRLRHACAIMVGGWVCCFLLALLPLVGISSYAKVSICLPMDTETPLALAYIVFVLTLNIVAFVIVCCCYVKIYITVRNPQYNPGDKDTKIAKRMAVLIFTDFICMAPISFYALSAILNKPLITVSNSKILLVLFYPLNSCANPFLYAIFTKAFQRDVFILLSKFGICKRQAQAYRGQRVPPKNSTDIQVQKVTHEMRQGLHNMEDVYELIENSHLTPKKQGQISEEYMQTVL
# Method in brief: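 Agonist-mode screen: TSHR HEK293 cells received test chemicals for half an hour at room temperature, then HTRF cAMP detection reagents for one hour prior to fluorescence measurement. Each chemical ran as a 15-concentration series, triplicated.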
# [7] = qHTS assay to identify small molecule antagonists of the retinoic acid receptor (RAR) signaling pathway (AID 1159552; further: nearly all actives have a fitted effect of over 50% in size; further: potency means the concentration at half of the fitted maximal effect)
# Method in brief: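 Quantitative HTS in C3RL4 RARE-luciferase reporter cells. Compounds were added with 1 uM (final) retinol; luminescence was read after 6 hr.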
# [8] = qHTS assay to identify small molecule antagonists of the estrogen related receptor (ERR) signaling pathway - cell viability counter screen (AID 1224818); further: potency means the concentration at half of the fitted maximal effect
# Method in brief: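 Cytotoxicity check run alongside the ERR antagonist screen: cells exposed to test compounds 17.5 h at 37 C, viability taken as CellTiter-Fluor fluorescence intensity.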
# [9] = qHTS assay to identify small molecule agonists of the estrogen related receptor (ERR) signaling pathway (AID 1224820)
# Method in brief: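 An ERR cell line provided by NTP was seeded at 2,000 cells per well and allowed to settle for 6 h before compounds in DMSO were added. After 18 h at 37 C, luciferase activity was measured by One-Glo luminescence.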
# [10] = qHTS assay to identify small molecule antagonists of the estrogen related receptor signaling pathway with the pleiotropic PPARgamma coactivator (PGC) cell viability counter screen (AID 1224822; further: potency means the concentration at half of the fitted maximal effect)
# Method in brief: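 Viable cell signal (CellTiter-Fluor, 30 min, 37 C/5% CO2) was measured in PGC/ERR cells after a 17.5 h compound incubation.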
# [11] = qHTS assay to identify small molecule agonists of the estrogen related receptor signaling pathway with the pleiotropic PPARgamma coactivator (PGC) (AID 1224823)
# Method in brief: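 Compounds dissolved in DMSO are added by pin tool to PGC/ERR cells that have settled for 6 h, and incubation continues 18 h at 37 C. Reporter output is measured as One-Glo luminescence.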
# [12] = qHTS assay to identify small molecule antagonists of the estrogen related receptor (ERR) signaling pathway from Tox21 library - cell viability counter screen (AID 1224834); further: nearly all actives have a fitted effect of over 30% in size; further: potency means the concentration at half of the fitted maximal effect
# Method in brief: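 In this quantitative HTS format, ERR cells receive compounds in DMSO and are incubated for 17.5 h at 37 C. Live-cell protease activity is then detected with CellTiter-Fluor.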
# [13] = molecular target: Luciferin 4-monooxygenase (Photinus pyralis) (UniProt P08659); assay: qHTS assay to identify small molecule inhibitors of firefly luciferase (AID 1224835); further: nearly all actives have a fitted effect of over 25% in size; further: potency means the concentration at half of the fitted maximal effect
# Sequence of Luciferin 4-monooxygenase (Photinus pyralis) (P08659 whole entry, looked up): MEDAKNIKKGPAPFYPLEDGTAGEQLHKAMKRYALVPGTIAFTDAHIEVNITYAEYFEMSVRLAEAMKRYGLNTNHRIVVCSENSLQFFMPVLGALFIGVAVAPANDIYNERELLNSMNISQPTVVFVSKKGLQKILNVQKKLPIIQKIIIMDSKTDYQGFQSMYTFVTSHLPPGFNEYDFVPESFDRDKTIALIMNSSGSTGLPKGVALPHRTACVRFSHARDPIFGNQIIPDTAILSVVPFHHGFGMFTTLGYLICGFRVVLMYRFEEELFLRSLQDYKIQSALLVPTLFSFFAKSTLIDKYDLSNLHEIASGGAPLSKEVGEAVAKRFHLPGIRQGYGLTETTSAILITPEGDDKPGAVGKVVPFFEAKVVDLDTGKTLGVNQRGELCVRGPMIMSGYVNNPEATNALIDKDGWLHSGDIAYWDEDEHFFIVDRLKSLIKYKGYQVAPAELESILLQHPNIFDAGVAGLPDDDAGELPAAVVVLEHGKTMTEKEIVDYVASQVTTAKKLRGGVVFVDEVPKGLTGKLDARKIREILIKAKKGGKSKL
# Method in brief: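 Biochemical qHTS: compounds run as interplate titrations against purified firefly enzyme, with D-luciferin and ATP each at its KM concentration. Light output recorded by CCD imaging.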
# [14] = qHTS assay to identify small molecule agonists of the constitutive androstane receptor (CAR) signaling pathway - cell viability counter screen (AID 1224836); further: nearly all actives have a fitted effect of over 45% in size; further: potency means the concentration at half of the fitted maximal effect
# Method in brief: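 Counter screen multiplexed with the CAR reporter readout: HepG2 cells co-transfected with hCAR and the CYP2B6-2.2kb construct receive a 15-concentration compound series and 0.75 uM PK11195 (final), then CellTiter-Fluor fluorescence is read after 23 h.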
# [15] = qHTS assay to identify small molecule antagonists of the estrogen related receptor signaling pathway with the pleiotropic PPARgamma coactivator (PGC) from Tox21 10K library (AID 1224841; call rule not given here; further: actives are mostly falling curves and most rising ones were filed inactive; nearly all actives have a fitted effect of over 50% in size; further: potency means the concentration at half of the fitted maximal effect)
# Method in brief: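 In the PGC/ERR line, DMSO solutions of test chemicals are pin-delivered to 2,000 cells/well six hours after dispensing. Following eighteen hours' incubation, One-Glo reagent is added and luminescence recorded.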
# [16] = qHTS assay to identify small molecule agonists of the retinoic acid receptor (RAR) signaling pathway (AID 1159553)
# Method in brief: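 Compounds dissolved in DMSO were pinned onto C3RL4 cells seeded the previous day, and plates were held 6 hr at 37 C. RARE-driven luciferase output was then read by luminescence.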
# [17] = qHTS assay to identify small molecule antagonists of the constitutive androstane receptor (CAR) signaling pathway - cell viability counter screen (AID 1224837); further: nearly all actives have a fitted effect of over 45% in size; further: potency means the concentration at half of the fitted maximal effect
# Method in brief: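 In quantitative HTS format, compounds at 15 concentrations were applied to HepG2 cells double-transfected with hCAR and CYP2B6-2.2kb under 50 nM CITCO stimulation; live-cell protease activity was read after 23 hr via CellTiter-Fluor.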
# [18] = qHTS assay to identify small molecule antagonists of the estrogen related receptor signaling pathway with the pleiotropic PPARgamma coactivator (PGC) from Tox21 10K library - cell viability counter screen (AID 1224840; active means well fitted cell-killing curve with a large enough effect in the repeat runs, not every such curve was filed as active; further: nearly all actives have a fitted effect of over 40% in size; further: potency means the concentration at half of the fitted maximal effect)
# Method in brief: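 Viability counter screen, PGC/ERR cells: 17.5 h compound exposure at 37 C, CellTiter-Fluor fluorescence endpoint.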
smiles,measurement,setting,value
O=C(Oc1cccc2cccnc12)c1ccccc1,Potency,[1],8.49 µM (active)
same,Potency,[2],inactive
same,Potency,[3],0.001 µM (active)
same,Potency,[4],inactive
same,Potency,[5],inactive
same,Potency,[6],inactive
N=C1N=C(N)c2cc3ccccc3cc21,Potency,[1],49 µM (active)
same,Potency,[7],43.3 µM (active)
same,Potency,[8],25.3 µM (active)
same,outcome,[9],inactive
same,Potency,[10],20.9 µM (active)
same,outcome,[11],inactive
same,Potency,[12],27.3 µM (active)
same,Potency,[13],inactive
same,Potency,[14],24.3 µM (active)
same,Potency,[15],inactive
same,Potency,[6],6.86 µM (active)
CCC(Cl)C(Cl)C(Cl)CC(Cl)C(Cl)C(C)Cl (configuration not stated),Potency,[2],inactive
same,Potency,[7],inactive
same,Potency,[16],inactive
same,Potency,[13],inactive
same,Potency,[14],inactive
same,Potency,[17],inactive
same,Potency,[18],inactive
NC(=O)C1(N2CCCCC2)CCN(CCCN2c3ccccc3CCc3ccc(Cl)cc32)CC1,Potency,[1],21.3 µM (active)
same,Potency,[13],inactive
same,Potency,[4],inactive
same,Potency,[18],26.6 µM (active)
CCCCCCCCCCCCCCCCCC[N+](C)(C)C,Potency,[1],24.6 µM (active)
same,Potency,[12],61.3 µM (active)
same,Potency,[13],inactive
same,Potency,[17],54.6 µM (active)
same,Potency,[4],inactive
same,Potency,[15],54.6 µM (active)
same,Potency,[5],inactive
Cc1[nH]cnc1C[C@H]1CCc2c(C)c3ccccc3n2C1=O,Potency,[1],19 µM (active)
same,Potency,[12],47.4 µM (active)
same,Potency,[13],inactive
same,Potency,[3],59.6 µM (active)
same,Potency,[4],inactive
same,Potency,[15],23.7 µM (active)
same,Potency,[5],inactive
same,Potency,[6],inactive
O=C(OCC1CO1)C1CCCCC1C(=O)OCC1CO1 (configuration not stated),Potency,[1],inactive
same,Potency,[13],inactive
same,Potency,[14],inactive
same,Potency,[3],inactive
same,Potency,[4],inactive
same,Potency,[6],inactive
CCc1oc2ccccc2c1C(=O)c1cc(Br)c(O)c(Br)c1,Potency,[2],inactive
same,Potency,[7],inactive
same,Potency,[13],inactive
same,Potency,[14],inactive
same,Potency,[17],inactive
same,Potency,[3],inactive
same,Potency,[4],inactive
same,Potency,[18],inactive
same,Potency,[6],inactive
CCCCCOc1ccccc1/C(=C\SC)n1ccnc1,Potency,[2],inactive
same,Potency,[7],inactive
same,Potency,[12],29.8 µM (active)
same,Potency,[13],inactive
same,Potency,[14],inactive
same,Potency,[17],inactive
same,Potency,[18],inactive
same,Potency,[6],21.1 µM (active)
CN(C)CCCOC1(Cc2ccccc2)CCCCCC1,Potency,[2],inactive
same,Potency,[7],inactive
same,Potency,[16],inactive
same,Potency,[12],inactive
same,Potency,[13],inactive
same,Potency,[14],inactive
same,Potency,[17],inactive
same,Potency,[18],inactive
same,Potency,[6],inactive
NNc1nc(-c2ccc(N)cc2)cs1,Potency,[1],inactive
same,Potency,[12],54.5 µM (active)
same,Potency,[13],35.6 µM (active)
same,Potency,[14],inactive
same,Potency,[17],inactive
same,Potency,[3],inactive
same,Potency,[15],61.1 µM (active)
